Rab9 promoter act: qHTS Assay for Rab9 Promoter Activators | Huh7 Rab9 promoter-luciferase reporter, luminescence, 24 h | Potency, µM (series often up to 9.22 µM), usual class: activators | 320,000 tested, 2.8% active; further: nearly all actives have a fitted effect of over 60% in size
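Huh7 cells stably carrying Rab9 promoter–luciferase reporter, plated 1500 cells/well, compound added after 2 h and incubated 24 h at 37 °C; luciferase luminescence then read after 10 min with detection reagent.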
SMN2 splice up: qHTS Assay for Enhancers of SMN2 Splice Variant Expression; HEK293 SMN2-luciferase splicing reporter, luminescence, 30-36 h; AID 1458, 2008; 210,000 tested, 2.8% active; Potency, µM (doses to about 46.1 µM), hits mostly activators; further: nearly all actives have a fitted effect of over 55% in size
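HEK293 cells carry an SMN2 minigene-luciferase reporter in which exon 7 inclusion puts luciferase in frame. Cells were seeded at 2000 cells/well, attached for 10-12 hours, then exposed to compounds for 30-36 hours at 37C before ONE-Glo luminescence.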
NPC1 promoter act: qHTS Assay for NPC1 Promoter Activators | Huh7 NPC1 promoter luciferase reporter, 24 h | Potency, µM (highest dose often 9.22 µM), usual class: activators | 320,000 tested, 2.4% active; further: nearly all actives have a fitted effect of over 60% in size
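NPC1 promoter–luciferase Huh7 cells; 24 h compound; luminescence.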
Luc counter: Counterscreen for Luciferase (Kinase-Glo TM) Inhibition; Kinase-Glo luciferase, ATP luminescence, 8 min; 200,000 tested, 0.28% active; Potency, µM (highest dose often 38.3 µM), actives largely listed as inhibitors; Luciferin 4-monooxygenase (Photuris pensylvanica), Q27757; AID 1379, 2008; further: nearly all actives have a fitted effect of over 60% in size
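Kinase-Glo luciferase light output from ATP and luciferin was measured with 10 uM ATP, within the enzyme's linear range. Buffer: 50 mM imidazole pH 7.2, 50 mM KCl, 7 mM MgCl2, 0.01% Tween 20, 0.05% BSA; luminescence read after 8 min at ambient temperature.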
ELG1 genotoxic: qHTS screen for small molecules that induce genotoxicity in human embryonic kidney (HEK293T) cells expressing luciferase-tagged ELG1 | HEK293T ELG1-luciferase reporter, luminescence, 16 h | 330,000 tested, 1.3% active | Potency, µM (doses to about 46 µM), actives largely listed as activators; further: nearly all actives have a fitted effect of over 60% in size
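ELG1-luciferase HEK293T cells, 2,000/well; compound pinned in; 16 hr, 37 °C, 5% CO2; ONE-Glo, 30 min RT; luminescence on CCD imager.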
FLuc modulator: qHTS profiling assay for firefly luciferase inhibitor/activator using purifed enzyme and Km concentrations of substrates (counterscreen for miR-21 project). Potency, µM (top dose mostly 57.5 µM), hits mostly inhibitors. Luciferin 4-monooxygenase (Photinus pyralis), P08659. purified FLuc, Km substrates, luminescence inhibition. 360,000 tested, 6.9% active; further: nearly all actives have a fitted effect of over 55% in size
Target sequence (P08659 whole entry, looked up): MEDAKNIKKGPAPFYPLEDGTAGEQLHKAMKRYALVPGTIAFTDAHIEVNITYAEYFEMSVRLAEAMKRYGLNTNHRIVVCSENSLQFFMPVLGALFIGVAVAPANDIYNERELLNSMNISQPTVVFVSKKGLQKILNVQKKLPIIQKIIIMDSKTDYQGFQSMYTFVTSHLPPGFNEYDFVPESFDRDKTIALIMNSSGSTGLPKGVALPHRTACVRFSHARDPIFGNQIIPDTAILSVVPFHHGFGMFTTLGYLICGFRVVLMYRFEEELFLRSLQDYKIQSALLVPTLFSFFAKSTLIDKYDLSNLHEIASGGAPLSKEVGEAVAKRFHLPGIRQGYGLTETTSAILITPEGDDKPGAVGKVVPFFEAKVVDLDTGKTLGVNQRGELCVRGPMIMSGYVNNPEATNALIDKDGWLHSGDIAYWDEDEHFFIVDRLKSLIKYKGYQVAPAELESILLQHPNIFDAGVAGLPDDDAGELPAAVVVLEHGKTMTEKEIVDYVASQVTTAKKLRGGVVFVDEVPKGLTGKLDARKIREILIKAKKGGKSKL
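Purified P. pyralis luciferase, 10 nM final, with Km-level 10 uM D-luciferin and 10 uM ATP in 50 mM Tris acetate pH 7.5, 10 mM Mg acetate, 0.01% Tween-20, 0.05% BSA; 6-point qHTS titration about 60 µM downward; luminescence read.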
Numbers stand for hits. An excerpt weighted towards active compounds, which were near 7.5% of everything screened. The call rests on the fitted dose curve; in most records, active means well fitted curve in the direction sought with a large enough effect; inconclusive means small, poorly fitted or top-dose-only effect, or another doubt; inactive means no such curve, though single readings can be large; an effect the other way counts as inactive or inconclusive.

How did Cc1cc(Br)ccc1NC(=O)C(Cc1ccccc1)NS(=O)(=O)c1ccc(Br)s1 (stereo not drawn) do in these assays?
SMN2 splice up: inactive; FLuc modulator: inactive

Results for COc1ccc(OCCn2nnc3sc4c(c3c2=O)CCCC4)cc1 ?
SMN2 splice up: inactive; FLuc modulator: inactive

What do the screens show for `CN(C)c1ccc(/C=C/c2ccc3c4ccccc4ccc3[n+]2-c2ccccc2)cc1`?
Rab9 promoter act: inactive; SMN2 splice up: inactive; NPC1 promoter act: inactive; Luc counter: 10µM; ELG1 genotoxic: inactive; FLuc modulator: 27µM

What do the screens show for `COc1ccc(-n2nc3ccc(NC(=O)c4ccc(C#N)cc4F)cc3n2)cc1Cl`?
SMN2 splice up: inactive; FLuc modulator: inactive

How did Cc1ccc(C(=O)c2ccc(N3CCOCC3)c(F)c2)cc1 do in these assays?
Rab9 promoter act: inactive; SMN2 splice up: inactive; NPC1 promoter act: inactive; Luc counter: inactive; ELG1 genotoxic: inactive; FLuc modulator: 17µM

What do the screens show for `c1csc(CNc2ccc3c(c2)OCCO3)c1`?
Rab9 promoter act: inactive; SMN2 splice up: inactive; NPC1 promoter act: inactive; Luc counter: inactive; ELG1 genotoxic: 8.2µM; FLuc modulator: 26.9µM

Results for CCOc1ccc(NC(=O)CSc2ncc3c(n2)-c2ccccc2N(Cc2ccccc2C)S3(=O)=O)cc1 ?
FLuc modulator: inactive

Results for CCOC(=O)c1csc(-c2ccc(OC)c(OC)c2)n1 ?
Rab9 promoter act: inactive; SMN2 splice up: inactive; NPC1 promoter act: inactive; Luc counter: inactive; ELG1 genotoxic: inactive; FLuc modulator: inconclusive

Results for COc1ccc(/C=C2\SC(N3CCCCC3)=NC2=O)cc1 ?
Rab9 promoter act: inconclusive; NPC1 promoter act: inconclusive; ELG1 genotoxic: inactive; FLuc modulator: 10.7µM

How did CCCS(=O)(=O)Nc1cc(-c2cn3ccc(C)cc3n2)ccc1C do in these assays?
SMN2 splice up: inactive; FLuc modulator: 9.53µM

How did CCc1cccc(C)c1NC(=O)c1cnn(-c2ccc(F)cc2)c1-n1cccc1 do in these assays?
FLuc modulator: inactive

What do the screens show for `O=C(Nc1ccccc1)N1CCCC2CCCCC21` (stereo not drawn)?
Rab9 promoter act: 3.2µM; SMN2 splice up: 11µM; NPC1 promoter act: inconclusive; Luc counter: inactive; ELG1 genotoxic: 21µM; FLuc modulator: 15µM

How did COC(=O)c1ccccc1-c1ccc(/C=C2\C(=O)N(c3ccccc3)N=C2c2ccccc2)o1 do in these assays?
Rab9 promoter act: inactive; SMN2 splice up: inactive; NPC1 promoter act: inactive; Luc counter: inactive; ELG1 genotoxic: inactive; FLuc modulator: inactive

How did O=C(CCn1c(=O)c2cccn2c2cccnc21)NCc1ccccc1F do in these assays?
FLuc modulator: inactive

What do the screens show for `Cc1ccccc1/C=N\NC(=O)c1ccc(Cn2cccn2)o1`?
Rab9 promoter act: inactive; SMN2 splice up: inactive; NPC1 promoter act: inactive; Luc counter: inactive; ELG1 genotoxic: inactive; FLuc modulator: 17µM

Results for CC(C)Oc1ncnc2c1[nH]c1ccccc12 ?
Rab9 promoter act: inactive; NPC1 promoter act: inactive; ELG1 genotoxic: inactive; FLuc modulator: 15µM

Results for O=C(O)CC1S/C(=N/N=C/C=C/c2ccccc2)NC1=O (stereo not drawn) ?
Rab9 promoter act: inactive; SMN2 splice up: inactive; NPC1 promoter act: inactive; Luc counter: inactive; ELG1 genotoxic: inactive; FLuc modulator: 19µM

How did CN1CCCC(OC(=O)c2ccccc2Br)C1 (stereo not drawn) do in these assays?
Rab9 promoter act: inactive; NPC1 promoter act: inactive; ELG1 genotoxic: inconclusive; FLuc modulator: inactive

Results for CC(/C=N/NC(=O)C(O)c1ccccc1)=C\c1ccccc1 (stereo not drawn) ?
Rab9 promoter act: inconclusive; SMN2 splice up: inactive; NPC1 promoter act: inconclusive; Luc counter: inactive; ELG1 genotoxic: inactive; FLuc modulator: 13µM

Results for CCOc1ccccc1NC(=O)CCC(=O)Nc1nnc(C2CCCCC2)s1 ?
Rab9 promoter act: inactive; NPC1 promoter act: inactive; ELG1 genotoxic: inactive; FLuc modulator: inactive

Source: PubChem (National Center for Advancing Translational Sciences (NCATS))
